# Only a selection was taken, and the strongest signals are over-represented in it overall.
# B1: EcCDA (Encephalitazoon cuniculi), Q8SU65 (protein)
# chain: MLLCLLYFTSSWCSGSDVPDVCTNSGMIAINFVDGPVRGVTDRILNTLDELGVKATFSFTVNQKAVGNVGQLYRRAVEEGHNVALRVDPSMDEGYQCLSQDALENNVDREIDTIDGLSGTEIRYAAVPICNGQVNSEMYNILTERGVLPVGYTFCPYDYDDPVGEFESMIEGSDPKHHSFIILMHDGQEADTSRLENMVKIGKDKGYRFVNMDECLQGYKGAPGDPELSLRGKGVESIGKGFLPFFLMMLVRLL
# B2: Lmo1413 (Listeria monocytogenes), Q8Y783 (protein)
# chain: MKHAKKSLFTFIIFMTILSITFNPFSAKAAPLMLNLPAPQVDQLYIGDDYITGKLQQEVPMHYPGNAAYVLFNNKQYNITDYTVENDVNFRLKLPKTLEAGDTLNYFTITGNVLDPVAYPGQESYKLAGPFSPIEKANIQVNYVDETNQTLATSDTLSGKLGETYTTSPKAIDGYQVKETPTNATGTYTTNTETIQINYVYEKTAVEGANVSVEYINEATNESIAPTETLSGKIGTTFQAEVKEIDGYELSQVPSNQSGTYTDQTQSVIFKYKKITTPDEVAKDVTVTYKDTKGNQLADPVILKGDIGSTFETEAKSFKGYKLTKTPSNHSSVFTSDSQEVEYVYSKDDAVITPPVTPVNPDKPIINPVKPVNPATSTVPNKNISKKNTTKTVNQTGKTSTALQLPKTGDSENNLPLIIGVSLLISGVYIFTTRRKRVK
# How the values were obtained:
# Assay in all cases: glycan array binding signal (z-score within array); higher = stronger binding
# Settings in all cases: glycan notation: IUPAC condensed, linker removed
# [1] = target: Fuc(a1-2)[Gal(a1-3)]Gal(b1-4)Glc
# How it was run: (§1)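 Negative Z-scores can be read as non-binding. The Z-score is calculated within each array and then averaged across arrays of one protein sequence at different concentrations or buffers and across linkers. Arrays, 3228 in all, were curated from the Consortium for Functional Glycomics database and kept only where the protein sequence was available.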
# [2] = target: Fuc(a1-3)[Gal(b1-4)]GlcNAc
# How it was run: as §1
# [3] = target: Gal(a1-6)Glc
# How it was run: as §1
# [4] = target: Gal(b1-3)Gal
# How it was run: as §1
# [5] = target: Gal(b1-3)GalNAc(b1-3)Gal(b1-4)GlcNAc
# How it was run: as §1
# [6] = target: Gal(b1-3)GalNAc(b1-4)[Neu5Ac(a2-3)]Gal(b1-4)Glc
# How it was run: as §1
# [7] = target: Gal(b1-4)GlcNAc(b1-6)[Gal(b1-3)]GalNAc
# How it was run: as §1
# [8] = target: Gal3S(b1-3)GalNAc
# How it was run: as §1
# [9] = target: Gal3S(b1-4)Glc
# How it was run: as §1
# [10] = target: Gal3S(b1-4)Glc6S
# How it was run: as §1
# [11] = target: GalNAc(b1-3)Gal(a1-4)Gal(b1-4)GlcNAc
# How it was run: as §1
# [12] = target: GalNAc(b1-4)GlcNAc
# How it was run: as §1
# [13] = target: Man(a1-2)Man(a1-3)[Man(a1-3)[Man(a1-6)]Man(a1-6)]Man(b1-4)GlcNAc(b1-4)GlcNAc
# How it was run: as §1
# [14] = target: Man(a1-3)[Man(a1-6)]Man(a1-6)[Man(a1-3)]Man(b1-4)GlcNAc(b1-4)GlcNAc
# How it was run: as §1
# [15] = target: Neu5Ac(a2-3)Gal(b1-3)GalNAc(b1-3)Gal(a1-4)Gal(b1-4)Glc
# How it was run: as §1
# [16] = target: Neu5Ac(a2-3)Gal(b1-3)[Neu5Ac(a2-6)]GalNAc
# How it was run: as §1
# [17] = target: Neu5Ac(a2-3)Gal(b1-4)Glc
# How it was run: as §1
# [18] = target: Neu5Ac(a2-3)Gal(b1-4)GlcNAc6S
# How it was run: as §1
# [19] = target: Neu5Ac(a2-3)GalNAc
# How it was run: as §1
# [20] = target: Neu5Ac9Ac(a2-6)Gal(b1-4)GlcNAc
# How it was run: as §1
# [21] = target: Gal(a1-3)Gal
# How it was run: as §1
# [22] = target: Gal(a1-3)Gal(b1-4)[Fuc(a1-3)]GlcNAc(b1-2)Man(a1-3)[Gal(a1-3)Gal(b1-4)[Fuc(a1-3)]GlcNAc(b1-2)Man(a1-6)]Man(b1-4)GlcNAc(b1-4)GlcNAc
# How it was run: as §1
# [23] = target: Gal(a1-3)GalNAc
# How it was run: as §1
# [24] = target: Gal(b1-3)GalNAc(b1-3)Gal(a1-4)Gal(b1-4)Glc
# How it was run: as §1
# [25] = target: Gal(b1-3)GlcNAc(b1-2)Man(a1-3)[Gal(b1-3)GlcNAc(b1-2)Man(a1-6)]Man(b1-4)GlcNAc(b1-4)GlcNAc
# How it was run: as §1
# [26] = target: Gal(b1-3)GlcNAc(b1-3)Gal(b1-3)GlcNAc
# How it was run: as §1
# [27] = target: Gal(b1-3)GlcNAc(b1-3)Gal(b1-4)[Fuc(a1-3)]GlcNAc(b1-6)[Gal(b1-3)GlcNAc(b1-3)]Gal(b1-4)Glc
# How it was run: as §1
# [28] = target: Gal(b1-3)[Fuc(a1-4)]GlcNAc(b1-2)Man(a1-3)[Gal(b1-3)[Fuc(a1-4)]GlcNAc(b1-2)Man(a1-6)]Man(b1-4)GlcNAc(b1-4)GlcNAc
# How it was run: as §1
# [29] = target: Gal(b1-3)[Fuc(a1-4)]GlcNAc(b1-3)Gal(b1-3)[Fuc(a1-4)]GlcNAc
# How it was run: as §1
# [30] = target: Gal(b1-3)[Neu5Ac(b2-6)]GalNAc
# How it was run: as §1
# [31] = target: Gal(b1-4)GlcNAc(b1-2)Man(a1-3)Man(b1-4)GlcNAc(b1-4)GlcNAc
# How it was run: as §1
# [32] = target: Gal(b1-4)GlcNAc(b1-2)Man(a1-3)[Man(a1-6)]Man(b1-4)GlcNAc(b1-4)GlcNAc
# How it was run: as §1
# [33] = target: Gal4S(b1-4)GlcNAc
# How it was run: as §1
# [34] = target: Glc(a1-4)Glc
# How it was run: as §1
# [35] = target: GlcA(b1-3)GlcNAc
# How it was run: as §1
# [36] = target: GlcA(b1-6)Gal
# How it was run: as §1
# [37] = target: GlcNAc(a1-3)Gal(b1-4)GlcNAc
# How it was run: as §1
# [38] = target: GlcNAc(a1-4)Gal(b1-4)GlcNAc(b1-3)Gal(b1-4)Glc
# How it was run: as §1
# [39] = target: GlcNAc(a1-6)Gal(b1-4)GlcNAc
# How it was run: as §1
# [40] = target: GlcNAc(b1-2)Gal(b1-3)GalNAc
# How it was run: as §1
# [41] = target: GlcNAc(b1-4)GlcNAc(b1-4)GlcNAc
# How it was run: as §1
# [42] = target: Kdn(a2-6)Gal(b1-4)GlcNAc
# How it was run: as §1
# [43] = target: Man(a1-3)[Man(a1-6)]Man(b1-4)GlcNAc(b1-4)GlcNAc
# How it was run: as §1
# [44] = target: Neu5Ac(a2-3)Gal(b1-4)GlcNAc(b1-2)Man(a1-3)[Neu5Ac(a2-6)Gal(b1-4)GlcNAc(b1-2)Man(a1-6)]Man(b1-4)GlcNAc(b1-4)GlcNAc
# How it was run: as §1
# [45] = target: Neu5Ac(a2-3)Gal(b1-4)[Fuc(a1-3)]GlcNAc(b1-3)Gal(b1-4)[Fuc(a1-3)]GlcNAc(b1-3)Gal(b1-4)[Fuc(a1-3)]GlcNAc
# How it was run: as §1
# [46] = target: Neu5Ac(a2-6)Gal(b1-4)GlcNAc(b1-3)GalNAc
# How it was run: as §1
# [47] = target: Neu5Ac(a2-6)GlcNAc(b1-4)GlcNAc(b1-4)GlcNAc
# How it was run: as §1
# [48] = target: Neu5Gc(a2-3)Gal(b1-4)Glc
# How it was run: as §1
binder,measurement,setting,value
B1,glycan array binding signal (z-score),[1],2.96
same,glycan array binding signal (z-score),[2],-0.055
same,glycan array binding signal (z-score),[3],3.02
same,glycan array binding signal (z-score),[4],-0.337
same,glycan array binding signal (z-score),[5],-0.363
same,glycan array binding signal (z-score),[6],-0.234
same,glycan array binding signal (z-score),[7],-0.1
same,glycan array binding signal (z-score),[8],0.115
same,glycan array binding signal (z-score),[9],0.022
same,glycan array binding signal (z-score),[10],5.58
same,glycan array binding signal (z-score),[11],1.6
same,glycan array binding signal (z-score),[12],-0.289
same,glycan array binding signal (z-score),[13],-0.2
same,glycan array binding signal (z-score),[14],-0.34
same,glycan array binding signal (z-score),[15],-0.476
same,glycan array binding signal (z-score),[16],-0.318
same,glycan array binding signal (z-score),[17],-0.322
same,glycan array binding signal (z-score),[18],-0.284
same,glycan array binding signal (z-score),[19],0.071
same,glycan array binding signal (z-score),[20],4.58
B2,glycan array binding signal (z-score),[21],-0.219
same,glycan array binding signal (z-score),[22],0.065
same,glycan array binding signal (z-score),[23],-0.056
same,glycan array binding signal (z-score),[24],-0.2
same,glycan array binding signal (z-score),[25],-0.218
same,glycan array binding signal (z-score),[26],-0.215
same,glycan array binding signal (z-score),[27],-0.158
same,glycan array binding signal (z-score),[28],1.29
same,glycan array binding signal (z-score),[29],-0.139
same,glycan array binding signal (z-score),[30],2.02
same,glycan array binding signal (z-score),[31],-0.199
same,glycan array binding signal (z-score),[32],-0.229
same,glycan array binding signal (z-score),[33],-0.075
same,glycan array binding signal (z-score),[34],2.23
same,glycan array binding signal (z-score),[35],1.78
same,glycan array binding signal (z-score),[36],0.693
same,glycan array binding signal (z-score),[37],1.66
same,glycan array binding signal (z-score),[38],-0.095
same,glycan array binding signal (z-score),[39],1.42
same,glycan array binding signal (z-score),[40],2.98
same,glycan array binding signal (z-score),[41],0.095
same,glycan array binding signal (z-score),[42],-0.144
same,glycan array binding signal (z-score),[43],-0.231
same,glycan array binding signal (z-score),[44],-0.29
same,glycan array binding signal (z-score),[45],0.379
same,glycan array binding signal (z-score),[46],-0.219
same,glycan array binding signal (z-score),[47],-0.222
same,glycan array binding signal (z-score),[20],-0.263
same,glycan array binding signal (z-score),[48],-0.252

# Source: the supplement of paper PMC8728848
